Rows were chosen to be rich in hits. Some 2.5% of all compounds tested hit in one or more screens of this group.
MEKK3 PB1 HTS: modulators (inhibitors or enhancers) of MEK5 binding to human MEKK3 PB1 domain; Q99759; bead-based flow cytometry, Alexa488-MEK5 binding to MEKK3; actives lie on both sides; 0 = blocked by unlabeled MEK5, 100 = vehicle; binding response (% of control), % at 10 µM; 290,000 compounds, 1.4% hits; AID 1529;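 active means binding response more than 3 SD above or below the average of its plate-row segment, actives on both sides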;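 further: Alexa488 bead fluorescence after subtracting the streptavidin-only scavenger bead signal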
Target sequence (Q99759 whole entry, looked up, the tested form may be a part): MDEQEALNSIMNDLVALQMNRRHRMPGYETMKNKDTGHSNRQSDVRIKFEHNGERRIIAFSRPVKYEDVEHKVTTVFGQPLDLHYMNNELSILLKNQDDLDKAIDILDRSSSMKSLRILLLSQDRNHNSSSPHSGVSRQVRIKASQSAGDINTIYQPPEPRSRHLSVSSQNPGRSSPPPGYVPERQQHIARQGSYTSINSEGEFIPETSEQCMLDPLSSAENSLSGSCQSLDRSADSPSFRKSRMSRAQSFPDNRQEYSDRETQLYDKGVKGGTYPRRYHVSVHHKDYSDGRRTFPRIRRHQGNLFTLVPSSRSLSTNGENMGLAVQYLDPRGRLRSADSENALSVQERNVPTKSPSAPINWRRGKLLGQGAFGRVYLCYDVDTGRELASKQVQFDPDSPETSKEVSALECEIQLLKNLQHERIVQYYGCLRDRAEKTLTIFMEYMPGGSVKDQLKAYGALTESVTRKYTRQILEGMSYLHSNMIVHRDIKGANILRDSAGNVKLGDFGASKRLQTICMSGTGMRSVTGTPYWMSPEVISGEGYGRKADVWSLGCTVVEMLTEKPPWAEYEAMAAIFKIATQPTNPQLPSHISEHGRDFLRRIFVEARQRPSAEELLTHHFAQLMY
GRK2 inh: blocks RNA aptamer binding to human GRK2; bead flow cytometry, FAM-aptamer displacement from GRK2; inhibition of aptamer binding, % at 10 µM; 330,000 compounds, 0.59% hits; AID 488847;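 active means inhibition of aptamer binding above 40%, roughly 3 SD of noise, on plates passing a quality check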;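 further: median bead fluorescence of bound FAM aptamer so fluorescent compounds give negative values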
MEKK2 mut-MEK5: signal of MEK5 binding to mutant human MEKK2 PB1 domain; bead flow cytometry, Alexa488-MEK5 binding to MEKK2 mutant; percent response, % at 10 µM; 290,000 compounds, 0.35% hits; in the data active means percent response above about 24%, passing the limit was not always enough
MEKK2 WT-MEK5: raises or lowers MEK5 binding to wildtype human MEKK2 PB1 domain. AID 1531. 290,000 compounds, 1.1% hits. binding response (% of control), % at 10 µM. Q9Y2U5. bead flow cytometry, Alexa488-MEK5 binding to MEKK2 WT; actives lie on both sides; in the data active means binding response below about 67% or above about 130%
MEKK2wt confirm: raises or lowers MEK5 binding to wildtype human MEKK2, retest; shares compounds with MEKK3 PB1 HTS; bead flow cytometry, Alexa488-MEK5 binding to MEKK2 WT; actives lie on both sides; binding response (% of control), % at 10 µM; 5,900 compounds, 2.4% hits; in the data active means binding response below about 16% or above about 210%; inactive means in between
MEKK2mut-MEK5: signal of MEK5 binding to mutant human MEKK2, retest; percent response, % at 10 µM; bead flow cytometry, Alexa488-MEK5 binding to MEKK2 mutant; shares compounds with MEKK3 PB1 HTS; AID 1893; 5,900 compounds, 2% hits; in the data active means percent response mostly above about 71%, no sharp cut-off; inactive means mostly below about 38%;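 further: higher means compound restores mutant binding toward wildtype level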
MEKK3 confirm: MEKK3-MEK5 PB1 inhibition, single concentration confirmation | 5,900 compounds, 1.8% hits | bead flow cytometry, Alexa488-MEK5 binding to MEKK3; active compounds read low | shares compounds with MEKK3 PB1 HTS | binding response (% of control), % at 10 µM;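 active means binding response below 72% of control, or above a set upper limit, though filed actives all read lower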;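 further: 100% = DMSO only wells and 0% = binding blocked by excess unlabeled MEK5; lower values mean stronger disruption of MEK5 binding to MEKK3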
* = called active by the depositor; . = no result shown; [ ] = remark or other dose.

SMILES	MEKK3 PB1 HTS	GRK2 inh	MEKK2 mut-MEK5	MEKK2 WT-MEK5	MEKK2wt confirm	MEKK2mut-MEK5	MEKK3 confirm
Cc1ccc2oc(C(=O)N(C)Cc3ccc(C)o3)c(C)c2c1	104	0	5	105	.	.	.
Cc1cc2oc3cc(NCCC4CCCN4C)ccc3c(=O)c2cc1C (stereo not given)	109	0	22	178*	142	21	103
O=C(NNC(=O)c1cc(Br)c(Br)s1)c1ccncc1	.	3	.	.	.	.	.
O=C(COC(=O)COc1ccccc1)NCc1ccc2c(c1)OCO2	.	1	.	.	.	.	.
O=[N+]([O-])c1ccc(NS(=O)(=O)N2CCOCC2)cc1	.	0	.	.	.	.	.
O=[N+]([O-])c1cc(C(F)(F)F)cc([N+](=O)[O-])c1NCCCNc1ccc([N+](=O)[O-])c2cccnc12	68*[inhibitor]	2	0	102	105	2	101
CCOC(=O)NC1(C(F)(F)F)NC(=O)N(C2CCCCC2)C1=O (stereo not given)	91	4	-34	-4.0*[inhibitor]	110	8	108
COc1ccc(C)cc1NC(=S)N1CC(C)OC(C)C1 (stereo not given)	100	1	5	105	.	.	.
Cn1c(/C=C(\C#N)C(N)=S)ccc1-c1ccc(Br)cc1	86	.	-6	62*[inhibitor]	74	-16	100
CCCNC(=O)Cn1nc([N+](=O)[O-])c([N+](=O)[O-])c1C	60*[inhibitor]	0	-3	58*[inhibitor]	102	0	103
O=C(CCCOc1ccc(Cl)cc1Cl)Nc1ccc(O)cc1C(=O)O	87	0	-18	91	.	.	.
CCOc1ccccc1NC(=O)CNC(=O)CNC(=O)Cc1ccccc1	97	0	4	99	.	.	.
CC(C)N(CCNC(=O)c1oc(=O)c2ccccc2c1-c1ccccc1)Cc1ccco1	95	0	-13	90	.	.	.
Cc1cc(C)cc(NC(=O)CSc2nnc(-c3cc(C)[nH]n3)n2N)c1	102	3	0	98	.	.	.
CCN(CC(=O)Nc1c(F)cccc1F)C(=O)CNC(=O)c1ccc(C)s1	108	0	13	111	.	.	.
COc1ccccc1CCc1nnc(CCC(=O)NC(C)Cc2cccnc2)o1 (stereo not given)	47*[inhibitor]	0	-16	55	101	3	105
CCOc1ccc2nc(SCC(=O)Nc3ccc4c(c3)OCCO4)[nH]c2c1	100	0	3	104	.	.	.
CCOP(=O)(OCC)C(Nc1ccccn1)c1ccccc1 (stereo not given)	135*	2	1	108	91	-14	94
C=CCOc1nc2c(c(=O)n(C)c(=O)n2C)n1Cc1c(Cl)cccc1Cl	81*[inhibitor]	0	-6	89	100	-4	104
COc1ccc(C(=O)N2CCOCC2)cc1Br	125*	8	7	121	93	-3	96
N#Cc1c(N)sc(=S)c2c1CCCC2	87	15	-9	66*[inhibitor]	92	-1	104
COc1ccccc1CC(=O)Nc1ccon1	101	4	4	105	.	.	.
COc1cc(NC(=O)C2CCCO2)c(OC)cc1Cl (stereo not given)	82*[inhibitor]	0	0	103	103	0	103
CCOC(=O)c1[nH]c2ccccc2c1NC(=O)C1CCCCC1	76*[inhibitor]	1	-12	83	99	-4	101
Cc1nn(C)c(=O)n1N(C)c1ncc(C(F)(F)F)cc1Cl	139*	7	3	114	90	-4	97
SMILES	MEKK3 PB1 HTS	GRK2 inh	MEKK2 mut-MEK5	MEKK2 WT-MEK5	MEKK2wt confirm	MEKK2mut-MEK5	MEKK3 confirm
CC1(c2ccccc2)CC(C)(C)N2C(=O)/C(=C3\SC(=S)NC3=O)c3cccc1c32 (stereo not given)	147*	4	-1	96	95	-3	95
Cc1c2oc3c(C)ccc(C(=O)N[C@@H]4C(=O)N[C@H](C(C)C)C(=O)N5CCC[C@H]5C(=O)N(C)CC(=O)N(C)[C@@H](C(C)C)C(=O)O[C@@H]4C)c3nc-2c(C(=O)N[C@@H]2C(=O)N[C@H](C(C)C)C(=O)N3CCC[C@H]3C(=O)N(C)CC(=O)N(C)[C@@H](C(C)C)C(=O)O[C@@H]2C)c(N)c1=O	99	.	.	91	.	.	.
COc1ccc(C2=NOC(C(=O)N3CCN(C(=O)c4ccco4)CC3)C2)cc1OC (stereo not given)	100	1	-11	96	.	.	.
Cn1nc(-c2ccc(Cl)cc2)c2cc(C(=O)NCCCN3CCOCC3)sc21	112	0	13	154*	140	19	104
CCOC(=O)Cc1csc(NC(=O)/C=C/c2cccc(Br)c2)n1	44*[inhibitor]	0	-17	47*[inhibitor]	101	-3	101
CCCCS(=O)(=O)Nc1ccc(N2CCOCC2)c(S(=O)(=O)N2CCOCC2)c1	102	5	-1	98	.	.	.
CCOC(=O)CNC(=O)CSc1nc(-c2ccccc2)ns1	112	0	0	113	.	.	.
CCc1nnc(NC(=O)CSc2nnc(-c3ccncc3)n2C)s1	2.0*[inhibitor]	1	1	1.0*[inhibitor]	103	-1	102
CCCOc1ccc(C(=O)CCC(=O)OCC(=O)Nc2ccc(Oc3ccccc3)cc2)cc1	110	4	71*	147*	112	3	108
COc1ccccc1NC(=S)NC(NC(=O)c1ccco1)C(Cl)(Cl)Cl (stereo not given)	129*	0	0	100	101	2	105
CC1(NC(=O)CC(c2ccccc2)(c2ccccc2)c2ccccc2)CCN(CCCc2ccccc2)C1=O (stereo not given)	.	1	.	.	.	.	.
Cc1ccc(CNC(=O)CC(C)S(=O)(=O)c2ccc3c(c2)NC(=O)CO3)cc1 (stereo not given)	103	0	5	105	.	.	.
CCN(CC)C(C(=O)Nc1ccc(C(C)C)cc1)c1ccc2c(c1)OCO2 (stereo not given)	118	0	15	134*	117	6	101
CCCc1c(C)nc2ccccc2c1SCCC#N	60*[inhibitor]	3	0	93	95	0	98
Cc1ccc(C(=O)N/C(=C\c2ccc(Br)cc2)c2nc(=S)[nH][nH]2)cc1	97	1	-10	65*[inhibitor]	82	-15	96
COc1cccc2sc(N(CCCN(C)C)C(=O)COc3ccc(Cl)cc3)nc12	105	0	9	168*	151	35	103
Cc1cccc(N2CC(C(=O)O)CC2=O)c1C (stereo not given)	99	3	16	95	.	.	.
CCCCc1ccc(NC(=O)CSc2nnc(CNC(=O)c3ccco3)o2)cc1	100	0	1	101	.	.	.
CCOC(=O)N1CCN(S(=O)(=O)c2ccc(C(=O)N(CCCN(C)C)c3nc4ccc(Cl)cc4s3)cc2)CC1	108	0	30*	153*	132	15	103

Screening results as filed in PubChem BioAssay.
